Laboratory results from the supplement of paper PMC6555819.

Each sequence was assayed on VDR:RXRa (NR concentration 270 nM, RXRa partner concentration 90 nM) (assay: PBM binding z-score (relative to random genomic background probes); higher = stronger binding; sequences stand for … in GC…GCGATTGACAGCGTAGAATGAAGG).
Procedure: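 Protein-binding microarray (Agilent 4x180K custom design, double-stranded 60-nt probes: 5' GC cap, 34-nt variable region, 24-nt constant primer region; full probe sequence given). Purified or IVT nuclear receptor:RXRα heterodimers (3:1 NR:RXRα, mostly 270:90 nM) or homodimers were incubated for 1 h in PBS with 2% milk and no ligand, then detected with Alexa488 antibodies. Fluorescence from o1-orientation probes (~5 replicates averaged) was converted to z-scores against 500 random hg19 background probes. Variable regions are seed direct-repeat (DR0–DR5) sites, all their single-nucleotide variants and half-site ablations.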
Sequence ATCGAAAGGTAGTGAGGTGAGTATACAGAAAGGC has a PBM binding z-score of -0.165. CAAACTAGGTTAAAGGTCAAAGTCGAGCCAACCA gave a PBM binding z-score of 5.47. CCTTACGGGTCACTCCAGGCTATAGCATCGGAGT gave a PBM binding z-score of 2.98. Sequence AGAATGATGTTAAGATCAGGGAAACAGAATACAT has a PBM binding z-score of -0.114. TCGACTAGGTTACCAATGGGGCATTCAGCTTTCT gave a PBM binding z-score of 0.439. TAGCCTGGGTCATGGGCCAGTATACCACGCGAAC was tested, and the PBM binding z-score was 1.82. For TAGCCTAGGTCAGGTCGGGCCAGTATACGCTATA, the PBM binding z-score was 1.03. For GCATATAGGTAATACAAGGTGAGAGTCCGATTGT, the PBM binding z-score was 0.351. In the case of TAGCCTAGGTCCGATCGGGCCAGTATACGCTATA, the PBM binding z-score is reported as -0.91. CCTACTGAGCCAAAAAGGTCATTGATGCCGATAA gave a PBM binding z-score of 4.58. For TTACCAAGGTGAGCAGAGGTCGTTGATCCAACTC, the PBM binding z-score was 3.68. In the case of ATCTCTAGGTAACAAGTTCAGTGATAGAGAGGAC, the PBM binding z-score is reported as 1.91. TCAGACAGGTGAAGGCAACTCAGGTACGCAGTCG was tested, and the PBM binding z-score was 0.552. With GCTATTAGTTGTAAGGGCAACCGAATGATTCTCG the PBM binding z-score was 0.148. In the case of AGTCAAAGTTCATCTAGGTAACGTAGGATATGCT, the PBM binding z-score is reported as 5.09. With TCGAGTAGGTTAGGGGCATACAGAATGGCGTCGA the PBM binding z-score was 0.604. For CCAGCCAGGTGAAAGGTAACTCAGTCTGGTACGC, the PBM binding z-score was 0.288. CCCGAAAGGTCGGTTGAGGTGAGTATACGGATAA was tested, and the PBM binding z-score was 2.57. Sequence ACTAGTTGGTCAGCTGAGGTCACACAGAATTCGG has a PBM binding z-score of 4.42. Sequence GTACCACGGTGAATAGGTCGTTGATGAGTAGGCG has a PBM binding z-score of -0.0883. ATCGAAAGGTCGTGAGTTGAGTATACAGAAAGGC gave a PBM binding z-score of 3.51. With TGAATGAGGTTAAAGATCCGGGAACGTGGCGTCG the PBM binding z-score was 1.03. In the case of TCTTGCAGATCAAAGGTTAAGAAAGCCGAAGCCT, the PBM binding z-score is reported as 1.3. GCAGACAGGTGAGACGCAGGTAACTCAGGGTGGC was tested, and the PBM binding z-score was -0.432. In the case of CGAACTAAGTCAAGGACAGTGAATCTCCGCACGC, the PBM binding z-score is reported as -0.36. Work on GCAGACAGGTTAAACGCAGGTAACTCAGGGTGGC yielded a PBM binding z-score of 0.135. CCTAGTTGGTCAAGAGGTCACACACCGGATATGA showed a PBM binding z-score of 4.64. For TCATATAGGTAAATGCTAAGTGAAAGTCCGATCT, the PBM binding z-score was 0.987. Work on ACTATTAGCTGAGACGAGGGCAACCGATAGGTTG yielded a PBM binding z-score of 0.232. Work on ATATGTAGGTTATGGGTCATTCAGGTTGGTTCGC yielded a PBM binding z-score of 4.33. AGTAAAAGTTCAGGACGAGGTAACGTAAAGCACG showed a PBM binding z-score of 2.66. In the case of GCTTACGGGTCACAGGTTATAGCATGAATAGAAT, the PBM binding z-score is reported as 3.9. TGAATGAGGTTAAAGATCTGGGAACGTGGCGTCG gave a PBM binding z-score of 1.31. Sequence ACTATTAGTTGACTTGGGGCAACCGATACGACGC has a PBM binding z-score of 0.274. Sequence AGAAAGAGGTTATACGTAGATCAGGGAAGAAAGT has a PBM binding z-score of 1.4. TCTTGTAGATCAATAGTGGTTAAGAAAGTGCGCT showed a PBM binding z-score of 0.673. TCATATAGGTAATGCAGGTGAAAGTCGGCATCTA gave a PBM binding z-score of 0.862. TCTAGCAGGCCACAGGGTCACTCAAGAGGTACGG showed a PBM binding z-score of 2.93. For AACTCTAGGTAACCAAGTTCAGTGAATGCCGAAC, the PBM binding z-score was 3.64. In the case of ACTATTAGTTGAGAAGAGGGCAACCGATAGGTTG, the PBM binding z-score is reported as 0.507.
